Several values for one entry are separate records, joined by “and”; a condition that tells them apart may be missing. Identical values can stand only once. Screen size: about 350,000 compounds; about 600 (0.17%) were called active.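 Rule for the calls: active = every replicate shows inhibition of at least 40%; inconclusive = mean inhibition at least 40% but some replicate below; inactive = the rest.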 The sample as a whole holds a higher share of actives than the screen did. More than one record can exist for a structure, and the calls need not agree.

A short description of this assay: inhibitors of PGC1a acetylation signal, primary screen, cell-based, U2OS, AlphaScreen, inhibitor mode (AID 651687).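 Note: 0% = neutral control wells and 100% = positive control wells.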 The following applies: AlphaScreen anti-acetyl-lysine, at 15.6 µM, stronger effect = higher value, with virally co-expressed GCN5 acetyltransferase.
Regarding `C[C@@H]1CN([C@H](C)CO)C(=O)c2cc(NC(=O)c3ccccc3)ccc2O[C@@H](C)CCCCO[C@H]1CN(C)S(=O)(=O)c1ccccc1`, the inhibition – broadly, the change of the read-out against control, counted positive when it falls – is 0.633% (inactive). Under `COCCCNC(=O)[C@@]1(Cc2ccccc2)COC(c2ccc(OCCCO)cc2)=N1` stands 4.46% (inactive). Under `CC(C)NC(=O)Nc1ccc2c(c1)C(=O)N([C@H](C)CO)C[C@H](C)[C@@H](CN(C)Cc1ccc3c(c1)OCO3)OCCCC[C@H](C)O2` stands 4.63% (inactive); under `C[C@@H]1CN([C@@H](C)CO)C(=O)c2cc(NC(=O)c3ccncc3)ccc2O[C@@H]1CN(C)S(C)(=O)=O`, 6.79% (inactive).

Take `COc1ccc(NC(=O)CN2C(=O)NC(C)(c3ccccc3)C2=O)cn1` (stereo not given): the inhibition was 0.857% (inactive). For `CNC[C@H]1Oc2cc(C#CC3CCCC3)ccc2S(=O)(=O)N([C@H](C)CO)C[C@@H]1C`, the inhibition is -10.8% (inactive). The same measure for `O=C(NC1=CC(=O)c2ccccc2C1=O)c1ccccc1`: 80.8% (active); for `Cc1noc(C)c1NC(=O)N(C)C[C@H]1OCCCC[C@H](C)Oc2ccc(NC(=O)Cc3ccccc3)cc2C(=O)N([C@H](C)CO)C[C@@H]1C`: 0.037% (inactive); for `COc1ccccc1C(=O)Nc1ccc2c(c1)OC[C@@H](C)NC[C@H](C)[C@@H](OC)CN(C)C2=O`: -5.63% (inactive). The same measure for `Cc1cccc(-c2ccc(C3[C@@H]4CN(C(=O)Nc5ccc(C(F)(F)F)cc5)C[C@H]3N4)cc2)c1` (stereo not given in full): 92.4% (active) and 92.8% (active); for `O=C(C1CCCCC1)N1C[C@@H]2N[C@H](C1)C2c1ccc(-c2cccc(F)c2)cc1` (stereo not given in full): -62.3% (inactive) and -12.6% (inactive).

With `COc1ccc(S(=O)(=O)Nc2ccc3c(c2)C(=O)N([C@H](C)CO)C[C@H](C)[C@@H](CN(C)C)OCCCC[C@H](C)O3)cc1`, the inhibition is -0.646% (inactive) and 1.73% (inactive). Turning to `C[C@H](CO)N1C[C@H](C)[C@@H](CN(C)Cc2ccc(C(F)(F)F)cc2)Oc2ccc(NC(=O)Cn3cnnn3)cc2CC1=O`, the inhibition is 6.38% (inactive). In the case of `COc1ccc(C(N)c2csc(NC(=O)Nc3cccc(C(F)(F)F)c3)n2)cc1` (stereo not given), the inhibition is -29.2% (inactive). For the molecule `Clc1ccc(C[n+]2cc(-c3ccccc3)n3c2CCC3)cc1`, the inhibition was -17.2% (inactive). For `N#CC1=C(N)Oc2cc(N)ccc2C1c1ccccc1` (stereo not given), the inhibition is -1.66% (inactive). For `O=C(C[C@@H]1CC[C@@H](NS(=O)(=O)c2ccccc2)[C@H](CO)O1)NCc1ccc(Cl)c(Cl)c1`, the inhibition is -0.169% (inactive). Under `COc1ccc(NC(=O)N2C[C@H](O)COC[C@H]3O[C@@H](CC(=O)NC4Cc5ccccc5C4)CC[C@@H]32)cc1` stands 1.58% (inactive); under `COc1ccc(-c2cnc3c(c2)C(=O)N([C@@H](C)CO)C[C@H](C)[C@@H](CN(C)C(=O)C2CC2)O3)cc1`, -1.45% (inactive); under `C[C@H](CO)N1C[C@H](C)[C@@H](CN(C)C(=O)Cc2ccccn2)Oc2cc(-c3cccc(C(=O)N(C)C)c3)ccc2S1(=O)=O`, 0.377% (inactive).

As for `C[C@@H]1CN([C@H](C)CO)C(=O)c2cc(NC(=O)C3CCCCC3)ccc2O[C@@H](C)CCCCO[C@H]1CN(C)S(C)(=O)=O`, the inhibition is 6.77% (inactive). The same measure for `CCOC(=O)c1ccc2[nH]c3c(c2c1)CCCC3NC=O` (stereo not given): 5% (inactive); for `COC(=O)C[C@H]1CC[C@@H]2[C@@H](COc3ccc(NC(=O)Nc4ccc(Cl)cc4)cc3C(=O)N2C)O1`: -4.91% (inactive). On to `CN1CCN(CCC(=O)N/N=C/C=C2\N(C)c3ccccc3C2(C)C)CC1`, for which the inhibition was 17.1% (inactive). Under `COc1ccc(-c2ccc(CCC(=O)O)n2NC(=O)c2ccc(C(C)(C)C)cc2)cc1` stands 43.5% (active); under `Cc1cc(C)nc(SC(C)C(=O)N/N=C/c2cccs2)n1` (stereo not given), -4.85% (inactive). The same measure for `Cc1nc2ccccc2c(=O)n1NC(=O)c1ccc(Cl)c([N+](=O)[O-])c1`: 44.8% (active). For `CCC(=O)N(C)C[C@H]1Oc2ncc(-c3ccc(C#N)cc3)cc2C(=O)N([C@@H](C)CO)C[C@H]1C`, the inhibition is -11.3% (inactive). Under `CC(C)NC(=O)Nc1ccc2c(c1)C(=O)N([C@@H](C)CO)C[C@H](C)[C@H](CN(C)S(=O)(=O)c1ccc(Cl)cc1)OCCCC[C@H](C)O2` stands -18.6% (inactive); under `O=C(CC(F)(F)F)N1C[C@H]2[C@@H](c3ccccc31)[C@H](CO)N2C(=O)Cc1cccnc1`, 0.596% (inactive). The same measure for `COCC(=O)N1[C@H](CO)[C@@H](c2ccccc2)C12CN(Cc1cc(F)ccc1F)C2`: 3.15% (inactive); for `O=C(Nn1cnnc1)c1ccc([N+](=O)[O-])cc1`: -2.58% (inactive); for `CO[C@@H]1CN(C)C(=O)c2cc(NC(=O)Nc3cccc(Cl)c3)ccc2OC[C@@H](C)N(C)C[C@@H]1C`: 7.96% (inactive). Under `C[C@@H]1CN([C@H](C)CO)S(=O)(=O)c2ccc(C#CC3CCCC3)cc2O[C@@H]1CN(C)Cc1ccccc1C(=O)O` stands -5.77% (inactive); under `C[C@H]1CN([C@@H](C)CO)S(=O)(=O)c2ccc(C#CC3(O)CCCC3)cc2O[C@@H]1CN(C)C(=O)Nc1cccc(F)c1`, -10% (inactive). For `Cc1nc(=O)c(-c2ccccc2)c(C)n1-c1ccc(Br)cc1`, the inhibition was -2.67% (inactive). In the case of `C[C@H]1CN([C@@H](C)CO)C(=O)c2cc(NC(=O)Nc3ccccc3)ccc2O[C@H]1CN(C)S(C)(=O)=O`, the inhibition was -6.24% (inactive). The same measure for `C/C=C/c1ccccc1[C@@H]1[C@@H](C#N)N(C(=O)Cc2ccccn2)[C@H]1CO`: -0.046% (inactive); for `CCNC(=O)C[C@@H]1CC[C@@H]2[C@H](COc3ccc(NC(=O)Nc4cccc(C)c4)cc3C(=O)N2C)O1`: 0.938% (inactive). Under `CCC(=O)N1CC(=O)N2[C@@H](CO)[C@H](c3ccc(C#CCC(C)C)cc3)[C@@H]2C1` stands -4.62% (inactive). Under `O=C(c1snnc1-c1ccccc1)N1CCOCC1` stands 17.2% (inactive). Take `CCCC(=O)Nc1ccc2c(c1)C(=O)N(C)[C@@H]1CC[C@H](CC(=O)NCCN3CCCCC3)O[C@@H]1CO2`: the inhibition was 1.12% (inactive). Consider `CO[C@@H]1CN(C)C(=O)c2ccc(NS(=O)(=O)c3cn(C)cn3)cc2OC[C@H](C)N(CCC(F)(F)F)C[C@@H]1C`, for which the inhibition is -2.06% (inactive). `N#Cc1ccc(-c2ccc(C3[C@@H]4CN(S(=O)(=O)c5ccccc5F)C[C@H]3N4)cc2)cc1` (stereo not given in full): the inhibition is -0.54% (inactive) and -4.45% (inactive). The same measure for `N#Cc1ccc(-c2ccc(C3[C@@H]4CN(S(=O)(=O)c5ccc(F)cc5)C[C@H]3N4)cc2)cc1` (stereo not given in full): -1.35% (inactive) and 58.1% (active); for `CN(C)C(=O)c1cccc(-c2ccc(C3[C@@H]4CN(S(=O)(=O)c5ccc(F)cc5)C[C@H]3N4)cc2)c1` (stereo not given in full): -5.35% (inactive) and -8.12% (inactive); for `O=C(C[C@@H]1CC[C@H](NC(=O)CN2CCOCC2)[C@@H](CO)O1)NCCc1ccccc1`: -5.55% (inactive). Under `O=C(Nc1ccc2c(c1)[C@@H]1C[C@H](CC(=O)N3CCOCC3)O[C@@H](CO)[C@@H]1O2)C1CCOCC1` stands -6.68% (inactive); under `COc1ccccc1N1CCC(N2CCN(CC(C)(C)C)C(CCO)C2)CC1` (stereo not given), 10.6% (inactive). For the molecule `Cn1cnc(S(=O)(=O)N2CC[C@@H]3[C@H]2c2cc(C#Cc4cccc(F)c4)ccc2N[C@@H]3CO)c1`, the inhibition is -5.83% (inactive). The same measure for `C[C@@H](NC(=O)C[C@H]1CC[C@H]2[C@@H](COC[C@@H](O)CN2C(=O)Nc2ccccc2)O1)c1ccccc1`: 6.72% (inactive); for `N#Cc1ccc(-c2ccc([C@@H]3[C@H]4CNC[C@@H]3N4Cc3ccc4c(c3)OCO4)cc2)cc1`: 48.1% (active); for `O=C(O)C[C@H]1C[C@@H]2c3cc(NC(=O)Nc4ccc(C(F)(F)F)cc4)ccc3O[C@@H]2[C@@H](CO)O1`: -2.34% (inactive). `CCCN1C[C@@H](C)[C@H](OC)CN(C)C(=O)c2cc(NC(=O)CC)ccc2OC[C@@H]1C`: the inhibition is 3.35% (inactive). As for `Cc1noc(C)c1NC(=O)N(C)C[C@@H]1OCCCC[C@H](C)Oc2ccc(NS(=O)(=O)c3c(C)noc3C)cc2C(=O)N([C@@H](C)CO)C[C@@H]1C`, the inhibition is -1.1% (inactive).

In the case of `CO[C@H]1CN(C)C(=O)c2cc(NC(=O)C3CC3)ccc2OC[C@H](C)N(C(=O)CN(C)C)C[C@H]1C`, the inhibition was -4.9% (inactive). Regarding `O=C(N/N=C\c1cc2c(cc1Cl)OCO2)c1ccc(Br)s1`, the inhibition was -10.7% (inactive). Under `COCC(=O)N1CC2(CN(C(=O)c3cccnc3)C2)c2c([nH]c3cc(OC)ccc23)[C@H]1CO` stands 3.03% (inactive); under `Cc1ccc(-c2c[n+](CC(=O)Nc3ccccc3)c3n2CCC3)cc1`, 43.3% (active); under `COc1ccc(C#Cc2ccc([C@H]3[C@@H](CO)N4CCCCN(S(=O)(=O)c5cn(C)cn5)C[C@H]34)cc2)cc1`, -2.67% (inactive).

As for `CO[C@@H]1CN(C)C(=O)c2ccc(NS(=O)(=O)c3c(C)noc3C)cc2OC[C@H](C)NC[C@@H]1C`, the inhibition is 14.4% (inactive). The same measure for `CC(C)NC(=O)N(C)C[C@H]1Oc2c(NS(C)(=O)=O)cccc2C(=O)N([C@@H](C)CO)C[C@H]1C`: 3.18% (inactive); for `Cn1c2c(c(=O)n(C)c1=O)C(c1cccc(F)c1)C(C#N)=C(N)O2` (stereo not given): 80.9% (active); for `COc1ccc(S(=O)(=O)N(C)C[C@H]2OCCCC[C@@H](C)Oc3ccc(NS(=O)(=O)c4ccc(C)cc4)cc3C(=O)N([C@@H](C)CO)C[C@@H]2C)cc1`: 0.06% (inactive).

Regarding `C[C@H](CO)N1C[C@H](C)[C@H](CN(C)S(=O)(=O)c2cn(C)cn2)Oc2c(NC(=O)c3ccncc3)cccc2C1=O`, the inhibition was -3.09% (inactive).

Values taken from PubChem BioAssay AID651687 (Broad Institute, 2012).
